Assay outcomes: PubChem BioAssay, National Center for Advancing Translational Sciences (NCATS)
LASV entry inh: Lassa virus entry inhibition. Potency, µM (top dose mostly 37.9 µM), usual class: inhibitors. AID 540256. Lassa virus pseudotype entry inhibition, cell reporter. actives 1.2% (n = 300,000); calls by dose curve; tested in HEK293 cells; also: nearly all actives have a fitted effect of over 50% in size
VACV Venus inh: vaccinia inhibition (Venus reporter); actives 0.46% (n = 330,000); Vaccinia virus Venus reporter expression, fluorescence; Potency, µM (top dose mostly 36.5 µM), actives largely listed as inhibitors; calls by dose curve; tested in A549 cells; also: nearly all actives have a fitted effect of over 30% in size
Marburg entry inh: inhibitors of Marburg virus binding or cell entry | Marburg virus pseudotyped entry inhibition, cell reporter | Potency, µM (doses to about 37.8 µM), actives largely listed as inhibitors | actives 1.8% (n = 300,000); calls by dose curve; tested in HEK293 cells
Sm TGR inh: blocks Schistosoma mansoni thioredoxin glutathione reductase; AID 485364; actives 3% (n = 360,000); Q962Y6; Potency, µM (titrated, usually from 114 µM), actives largely listed as inhibitors; purified TGR, DTNB reduction, TNB absorbance 405 nm; active = well fitted inhibition curve with a large enough effect; inconclusive = small, poorly fitted or top-dose-only effect; inactive = no such curve, though single readings can be large or run the other way; also: nearly all actives have a fitted effect of over 60% in size
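TGR 20 nM + NADPH 100 uM (dispensed conc.), cpd preinc 15 min RT; start with NADPH (500 uM addition) then DTNB (15 mM addition). Kinetic TNB absorbance, 405 nm filter. Four-parameter Hill fit across titration.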
VACV mCherry inh: inhibitors of vaccinia virus infection (mCherry reporter signal); Vaccinia virus mCherry reporter infection, fluorescence; Potency, µM (top dose mostly 36.5 µM), usual class: inhibitors; actives 0.63% (n = 310,000); calls by dose curve; tested in A549 cells; also: nearly all actives have a fitted effect of over 35% in size
FMDV inh: antivirals against foot and mouth disease virus. Potency, µM (doses to about 57.9 µM), usual class: inhibitors. AID 1159524. FMDV antiviral cell-based qHTS. actives 1.2% (n = 410,000); calls by dose curve; tested in HEK293T cells; also: read-out not given here; nearly all actives have a fitted effect of over 45% in size
Hits are given with their value; - = inactive; ? = inconclusive; . = no result shown; ! = not confirmed by another sample; [ ] = dose if it differs, or a comment. Only some compounds are listed: those with a hit (about 5.4% of all), similar ones and a draw of the others.

SMILES	LASV entry inh	VACV Venus inh	Marburg entry inh	Sm TGR inh	VACV mCherry inh	FMDV inh
COc1cc2c(cc1OC)C1C(=O)c3ccc4c(c3OC1CO2)CC(C(C)C)O4 (stereo unspecified)	?	-	3.5µM	.	?	?
Cc1ccc(NCc2cc3cc4c(cc3n(CC(=O)Nc3ccc(F)cc3F)c2=O)OCCO4)cc1	-	-	.	?	-	-
COc1cc(NC(=O)CC2C(=O)N(c3ccc(Cl)cc3)C(=O)N2Cc2cccs2)cc(OC)c1 (stereo unspecified)	?	-	.	-	-	-
Cc1cc(C)c(NC(=O)Cn2nnc(-c3nc(-c4ccncc4)no3)c2N)c(C)c1	-	-	.	-	-	-
O=C(Nc1cccc(NC(=O)c2cc([N+](=O)[O-])ccc2Cl)n1)c1cc([N+](=O)[O-])ccc1Cl	.	.	.	.	.	13µM
CCCCCCCCOC(=O)c1cc([N+](=O)[O-])c(Sc2ncnc3nc[nH]c23)c([N+](=O)[O-])c1	11µM	-	?	.	-	?
CCOc1c(Cl)cc(CNCCc2c[nH]c3ccccc23)cc1OC	.	.	.	-	.	-
CC1(OC(=O)c2cccs2)C(=O)C=C2C=C(c3ccsc3)OC=C2C1=O (stereo unspecified)	.	.	-	.	.	.
OC(CNCCc1ccccc1)COc1ccc(OCC(O)CNCCc2ccccc2)cc1 (stereo unspecified)	?	?	3.16µM	-	-	-
CCOC(=O)c1ccc(-n2c(CCC(=O)O)ccc2-c2ccc(F)cc2)cc1	.	-	.	22µM	-	-
CCOC(=O)N1CCC(NS(=O)(=O)c2ccc3c(c2)OCC(=O)N3)CC1	-	.	-	-	.	-
NC(N)=NS(=O)(=O)c1ccc(NC(=S)NC(=O)c2ccncc2)cc1	-	-	-	20µM	-	-
CCCCOC(OCCCC)C(O)CSc1ccc2ccccc2c1 (stereo unspecified)	.	.	-	.	.	.
COc1ccc(C(=O)Nc2ccc3nc(N4CCOCC4)sc3c2)cc1OC	.	.	.	-	.	-
O=S(=O)(CCSc1nc2ccccc2o1)c1nc2ccccc2s1	?	-	?	0.71µM	-	16µM
NC[C@@H]1O[C@H](C23CC4CC(CC(C4)C2)C3)Cc2c1ccc(O)c2O	18µM	?	13µM	7.9µM	?	40µM!
O=C(/C=C/c1ccc(Cl)cc1)Nc1ccc(CN2CCOCC2)cc1	-	-	?	-	-	?
Cc1ccccc1NC(=O)CCN1CCN(C)CC1	.	.	.	-	.	-
O=C(NCCCN1CCC(Cc2ccccc2)CC1)C1CC(=O)N(C2CCCCCC2)C1 (stereo unspecified)	-	-	14µM	-	-	-
CCCCCC(=O)N/N=C(\C)c1ccccn1	?	?	7.08µM	-	?	-
Cc1nc2cc(C(=O)NCCC3=CCCCC3)ccc2n1-c1ccc(Br)cc1	-	-	.	-	-	-
c1ccc(-c2cn3c(n2)-c2ccccc2C3)cc1	4.5µM	-	?	-	-	-
O=C(Nc1nccs1)C12CC3CC(C1)CC(C(=O)Nc1nccs1)(C3)C2	-	?	?	-[11.4 µM]	.	25µM
Cc1cc(C)c(S(=O)(=O)/N=C2\C=C(NS(=O)(=O)c3ccccc3)C(=O)c3ccccc32)c(C)c1	-	-	?	-	?	-
COC(=O)[C@](O)(c1ccc(NC(=O)c2ccco2)c(OC)c1)C(F)(F)F	.	.	-	.	.	.
SMILES	LASV entry inh	VACV Venus inh	Marburg entry inh	Sm TGR inh	VACV mCherry inh	FMDV inh
O=C(CN1CCCC1)Nc1cc(C(F)(F)F)ccc1Cl	-	-	?	-	-	-
CCN1C(=O)CC(C(=O)OC)=C1C	.	-	.	-	-	-
CCn1c(SCC(=O)Nc2nc3ccccc3s2)nc2c(c1=O)SC(C)C2 (stereo unspecified)	-	?	?	-	.	32µM
Cc1cccc(C)c1NC(=O)Cn1nnc(S(=O)(=O)c2ccccc2)c1N	-	-	-	-	-	-
O=C(COC(=O)c1cc(-c2ccco2)nc2ccccc12)NCc1ccc2c(c1)OCO2	-	-	-	8.91µM	.	-
CCC(=O)N1CCc2cc(CNS(=O)(=O)c3cc(Cl)ccc3OC)ccc21	-	-	.	-	-	-
C#CCOCCOCCOCCNc1nc(N2CCN(C(=O)CCCCCCCCCCNC(=O)Cn3cc(CCCCCN)nn3)CC2)nc(N2CCN(C(=O)CCCCCCCCCCNC(=O)[C@@H]([C@H](C)O)n3cc(C)nn3)CC2)n1	.	10µM	.	?	?	-
O=C1CC(N2CCCCC2)C(=O)N1c1ccccc1 (stereo unspecified)	-	-	-	32µM	-	-
N#CC1=C2SCN(C3CCCCC3)CN2C(=O)CC1c1c(F)cccc1Cl (stereo unspecified)	-	-	-	?	-	-
